A short description of test [1]: APR_HepG2_P-H2AX_72hr: Apredica 72-hour HepG2 Assay for H2AX Phosphorylation (AID 2282916).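 Further: phospho-histone H2A.x immunostain intensity per cell marking DNA damage.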 The conditions noted are these: imaging, actives raise or lower the signal. In short, it runs like this:
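Human hepatoma HepG2 cells are dosed across ten concentrations (0.39 to 200 uM, 0.5% v/v DMSO) and incubated 72 hr. Phospho-histone H2A.x is then detected by antibody staining alongside c-Jun and Hoechst, and quantified by automated fluorescence imaging.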

The nature of test [2]: APR_HepG2_MitoMembPot_72hr: Apredica 72-hour HepG2 Assay for Mitochondrial Membrane Potential (AID 2282917). The conditions noted are these: imaging, actives raise or lower the signal. In short, it runs like this: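 HepG2 cells exposed 72 h to compounds at 0.39–200 uM (0.5% v/v DMSO, duplicates); MitoTracker Red CMXRos 250 nM loaded 30 min before 3.7% formaldehyde fixation, imaged by HCS fluorescence. Bidirectional fit versus DMSO.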

Test [3] can be described thus: APR_HepG2_MitoticArrest_72hr: Apredica 72-hour HepG2 Assay for Mitotic Arrest (AID 2282918). The note with it: high-content imaging, actives raise or lower the signal. In short, it runs like this:
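HepG2 cells were exposed for 72 hr to compound at 0.39–200 uM (10 concentrations, duplicate) in 0.5% v/v DMSO, fixed in 3.7% formaldehyde, immunostained for phospho-histone H3 with Hoechst 33342 and imaged by high-content fluorescence; bidirectional fits versus DMSO.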

Test [4] is described as follows: APR_HepG2_P-H2AX_24hr: Apredica 24-hour HepG2 Assay for H2AX Phosphorylation (AID 2282920). The note with it: high-content imaging, actives raise or lower the signal. An outline of the steps: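 HepG2 human liver cells were exposed for 24 hr to compounds at 0.39–200 uM in duplicate, with 0.5% v/v DMSO final. Fixed cells were immunostained for phospho-histone H2A.x plus Hoechst 33342, imaged by HCS fluorescence, and fitted bidirectionally against DMSO.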

The nature of test [5]: APR_HepG2_StressKinase_72hr: Apredica 72-hour HepG2 Assay for Stress Kinase (AID 2282921). The note with it: HepG2 stress kinase (phospho-c-Jun) imaging, actives raise or lower the signal. In short, it runs like this: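 After a 72 h compound treatment spanning 0.39 to 200 uM, formaldehyde-fixed cells are labelled for phosphorylated c-Jun and nuclei, imaged by automated fluorescence microscopy, and activity is fitted in both directions relative to DMSO controls.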

The nature of test [6]: APR_HepG2_MitoMass_72hr: Apredica 72-hour HepG2 Assay for Mitochondrial Mass (AID 2282924).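 Further: MitoTracker Red CMXRos stain intensity per cell imaged as mitochondrial mass.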 The note with it: high-content imaging, actives raise or lower the signal. An outline of the steps: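 Steps: treat HepG2 72 hr (0.39–200 uM, duplicate wells); load MitoTracker Red CMXRos, 250 nM, 30 min; fix with 3.7% formaldehyde, permeabilise with 0.5% Triton X-100; capture images, nuclei via Hoechst 33342; fit bidirectionally against DMSO.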

A short description of test [7]: ATG_CRE_CIS: Attagene CIS-FACTORIAL HepG2 Assay for human cAMP Responsive Element (CRE) binding protein 3 (AID 2282926). The note with it: HepG2 CRE cis-reporter, Attagene multiplexed mRNA; actives raise or lower the signal. An outline of the steps:
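Capillary electrophoresis of 6-FAM-labelled, HpaI-digested PCR products quantified reporter transcripts. These came from HepG2 transiently transfected with cis-element reporters and exposed to test chemicals for 24 hours, with DMSO defining baseline activity.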

The target in test [8] is CCAAT/enhancer-binding protein beta (Homo sapiens) (UniProt P17676). Kind of test: ATG_C_EBP_CIS: Attagene CIS-FACTORIAL HepG2 Assay for human CCAAT/Enhancer Binding Protein (C/EBP) beta (AID 2282927). The conditions noted are these: HepG2 Attagene cis-factorial transcription factor reporter; actives raise or lower the signal. An outline of the steps: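 Following a 24 h incubation with test chemical, transfected HepG2 cells yielded RNA whose reporter transcripts were quantified by RT-PCR and fluorescent capillary electrophoresis, with DMSO serving as baseline for bidirectional fitting.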

Test [9] is described as follows: ATG_CMV_CIS: Attagene CIS-FACTORIAL HepG2 Assay for human CMV (Internal Marker) (AID 2282928).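 Further: endpoint acts as a background internal control marker rather than a target.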 The note with it: HepG2 CMV promoter reporter, transcription factor profiling; actives raise or lower the signal. An outline of the steps: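 Bidirectional fits against DMSO are applied to reporter mRNA, read by RT-PCR with capillary electrophoresis, from HepG2 cells exposed 24 h. The endpoint serves as an internal CMV background marker within the cis-factorial reporter panel.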

Test [10] can be described thus: ATG_DR4_LXR_CIS: Attagene CIS-FACTORIAL HepG2 Assay for human Liver X Receptor (LXR), DR4 submotif (AID 2282929). The note with it: HepG2 Attagene DR4 cis-reporter, mRNA transcription; actives raise or lower the signal. In short, it runs like this:
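After transient transfection with multiplexed cis-promoter reporter units, HepG2 cells received test chemicals for 24 h. Reporter mRNA induction, detected by fluorescence after RT-PCR and capillary electrophoresis, was scored relative to DMSO.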

Test [11] has as its target Aryl hydrocarbon receptor (Homo sapiens) (UniProt P35869). The experiment in a line: ATG_Ahr_CIS: Attagene CIS-FACTORIAL HepG2 Assay for human Aryl Hydrocarbon Receptor (Ahr) (AID 2282930). The conditions noted are these: HepG2 AhR cis-factorial reporter transcription; actives raise or lower the signal. In short, it runs like this: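 Values derive from bidirectional fitting against DMSO negative control. Underlying signal: cis-element reporter mRNA in transiently transfected HepG2, harvested 24 h post-dose and measured by RT-PCR plus capillary electrophoresis.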

The nature of test [12]: ATG_AP_1_CIS: Attagene CIS-FACTORIAL HepG2 Assay for human Activator Protein 1 (AP-1) (AID 2282931). The note with it: HepG2 Attagene cis-factorial AP-1 reporter mRNA; actives raise or lower the signal. In short, it runs like this:
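After 24 h incubation with test chemical, RNA from transfected HepG2 cells was reverse-transcribed, amplified, fluorescently labelled and digested before capillary electrophoresis. Reporters were driven by cis-regulatory promoters; activity fitted bidirectionally versus DMSO.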

The nature of test [13]: ATG_AP_2_CIS: Attagene CIS-FACTORIAL HepG2 Assay for human Activator Protein 2 (AP-2) (AID 2282932). The conditions noted are these: HepG2 AP-2 cis-reporter, Attagene transcription factor profiling; actives raise or lower the signal. An outline of the steps:
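Cells (HepG2) transfected with promoter-driven reporter constructs, treated 24 h. Total RNA reverse-transcribed, reporter cDNA PCR-amplified, FAM-labelled by primer extension, digested, resolved by capillary electrophoresis. Activity fitted both directions versus DMSO.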

Test [14] can be described thus: ATG_BRE_CIS: Attagene CIS-FACTORIAL HepG2 Assay for human Bone Morphogenetic Protein (BMP) Response Element (BRE) (AID 2282933). The conditions noted are these: HepG2 BMP response element reporter, Attagene transcription factor profiling; actives raise or lower the signal. An outline of the steps:
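HepG2 cells transiently transfected with CIS reporter units (endogenous TF activity, BMP response element), dosed 24 h. Reporter mRNA quantified by RT-PCR, fluorescent labelling and capillary electrophoresis; bidirectional fit vs DMSO baseline.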

A short description of test [15]: APR_HepG2_p53Act_72hr: Apredica 72-hour HepG2 Assay for p53 Activation (AID 2282923).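 Further: average cellular p53 protein immunofluorescence intensity in HepG2 cells.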 The note with it: high-content imaging, actives raise or lower the signal. An outline of the steps:
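Imaging-based endpoint: after 72 hr compound exposure (up to 200 uM, 0.5% DMSO), fixed and permeabilized monolayers were labelled with anti-p53 antibody and imaged; signal change in either direction was fitted relative to DMSO controls.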

In test [16] the target is Retinoic acid receptor alpha (Homo sapiens) (UniProt P10276). Kind of test: ATG_DR5_RAR_CIS: Attagene CIS-FACTORIAL HepG2 Assay for human Retinoic Acid Receptor Alpha (RARE), DR5 submotif (AID 2282934). The note with it: HepG2 Attagene cis-factorial RARE DR5 reporter, mRNA; actives raise or lower the signal. An outline of the steps:
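Endpoint fitted in both directions relative to DMSO as negative control. It reflects DR5 cis-element reporter mRNA induction in transiently transfected HepG2 cells, measured 24 h after dosing through RT-PCR and fluorescent capillary electrophoresis.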

Test [17] is described as follows: APR_HepG2_NuclearSize_72hr: Apredica 72-hour HepG2 Assay for Nuclear Size (AID 2282925). The note with it: high-content imaging, actives raise or lower the signal. In short, it runs like this: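 Compounds (0.39–200 uM, final DMSO 0.5%) were applied to HepG2 for 72 hr. Cells were then formaldehyde-fixed, permeabilized and labelled with Hoechst 33342. Nuclear diameter was quantified from six images per well.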

Active and inactive are the calls of the source. How the source made its calls: active means hit-call score of the fitted dose curve at least 0.9, where 1 is the maximum; inactive means score below 0.9.

Chain of CCAAT/enhancer-binding protein beta (Homo sapiens) (P17676 whole entry, looked up): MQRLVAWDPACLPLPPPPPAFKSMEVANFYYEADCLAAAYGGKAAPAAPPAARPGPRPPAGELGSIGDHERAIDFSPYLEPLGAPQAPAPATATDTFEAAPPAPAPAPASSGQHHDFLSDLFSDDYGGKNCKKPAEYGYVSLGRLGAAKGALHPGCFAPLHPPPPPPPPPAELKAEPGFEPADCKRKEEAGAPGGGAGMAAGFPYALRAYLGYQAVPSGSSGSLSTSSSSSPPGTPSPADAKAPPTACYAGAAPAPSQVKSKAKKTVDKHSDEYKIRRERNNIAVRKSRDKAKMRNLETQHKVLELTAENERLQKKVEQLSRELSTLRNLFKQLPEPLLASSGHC
Chain of Aryl hydrocarbon receptor (Homo sapiens) (P35869 whole entry, looked up): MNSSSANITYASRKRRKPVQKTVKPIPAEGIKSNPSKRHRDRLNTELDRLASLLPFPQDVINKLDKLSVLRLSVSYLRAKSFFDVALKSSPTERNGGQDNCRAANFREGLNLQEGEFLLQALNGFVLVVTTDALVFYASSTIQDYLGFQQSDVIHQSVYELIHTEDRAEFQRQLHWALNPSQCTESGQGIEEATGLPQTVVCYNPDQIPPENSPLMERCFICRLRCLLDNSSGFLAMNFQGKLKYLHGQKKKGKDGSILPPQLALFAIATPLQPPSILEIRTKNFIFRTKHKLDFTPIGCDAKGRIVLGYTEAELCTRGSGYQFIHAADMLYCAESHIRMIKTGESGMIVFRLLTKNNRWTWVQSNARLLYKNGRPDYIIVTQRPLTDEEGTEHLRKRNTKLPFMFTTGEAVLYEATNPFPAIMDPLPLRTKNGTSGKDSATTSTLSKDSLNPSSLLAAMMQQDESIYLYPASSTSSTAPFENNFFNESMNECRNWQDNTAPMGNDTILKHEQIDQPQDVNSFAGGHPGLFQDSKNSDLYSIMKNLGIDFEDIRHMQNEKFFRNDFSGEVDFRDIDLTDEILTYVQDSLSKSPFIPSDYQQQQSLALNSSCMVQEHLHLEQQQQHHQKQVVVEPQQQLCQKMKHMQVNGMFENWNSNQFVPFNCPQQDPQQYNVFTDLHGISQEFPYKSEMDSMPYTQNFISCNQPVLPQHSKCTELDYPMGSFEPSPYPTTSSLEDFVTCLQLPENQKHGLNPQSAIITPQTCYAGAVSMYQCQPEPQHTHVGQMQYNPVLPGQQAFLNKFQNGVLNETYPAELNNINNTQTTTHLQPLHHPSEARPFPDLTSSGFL
Chain of Retinoic acid receptor alpha (Homo sapiens) (P10276 whole entry, looked up): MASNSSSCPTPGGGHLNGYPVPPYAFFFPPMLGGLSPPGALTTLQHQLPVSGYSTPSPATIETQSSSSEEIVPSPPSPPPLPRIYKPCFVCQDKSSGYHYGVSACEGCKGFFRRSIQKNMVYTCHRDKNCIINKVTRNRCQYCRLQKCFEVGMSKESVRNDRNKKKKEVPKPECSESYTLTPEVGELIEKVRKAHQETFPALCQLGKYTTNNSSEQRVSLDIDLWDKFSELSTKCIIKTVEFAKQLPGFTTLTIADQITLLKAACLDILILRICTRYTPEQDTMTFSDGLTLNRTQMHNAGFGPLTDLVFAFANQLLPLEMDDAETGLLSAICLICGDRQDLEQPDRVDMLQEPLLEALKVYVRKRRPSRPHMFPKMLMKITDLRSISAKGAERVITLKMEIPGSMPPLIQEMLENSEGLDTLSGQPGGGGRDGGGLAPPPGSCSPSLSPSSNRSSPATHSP

What is called AC50 is the midpoint of the concentration-response curve, whichever way the signal moves. Regarding `COP(=O)(OC)OC=C(Cl)Cl`, the compound was classed as inactive in test [1], in test [2], in [3], in test [5], in [6] and in [7]. The result in test [8], in test [10], in [11] and in test [14] was inactive. For the same compound, the AC50 in test [4] is 76.2 µM (active); in [9], 18.4 µM (active); in test [12], 67.3 µM (active); in [13], 50 µM (active).

As to `OCCOc1ccccc1`, the compound was called inactive in test [1], in test [2], in [3], in [4], in test [5] and in test [15]. The compound was called inactive in test [6], in test [7], in [9], in test [10], in test [11] and in [12]. The compound was classed as inactive in [13], in [14] and in [16].

As for `CNC(=O)Oc1ccccc1OC(C)C`, the call in test [1], in [2], in test [3], in test [4], in test [5] and in test [15] was inactive. Further, the compound was called inactive in test [6], in test [17], in [7], in [9], in [10] and in test [11]. Further, the outcome in test [12], in test [13], in test [14] and in test [16] was inactive.

With `COc1cc(OC)nc(NC(=O)NS(=O)(=O)c2cc(NC=O)ccc2C(=O)N(C)C)n1`, the compound was classed as inactive in [1], in [2], in test [3], in [4], in test [5] and in test [15]. Further, the outcome in test [6], in [7], in test [9], in [10], in test [11] and in test [12] was inactive. The compound was classed as inactive in test [13], in [14] and in [16]. In addition, the concentration at half-maximal activity (AC50) in [8] was 13.3 µM (active).

On to `C#CCN1C(=O)COc2cc(F)c(N3C(=O)C4=C(CCCC4)C3=O)cc21`, for which the call in test [1], in test [2], in test [3], in [4], in test [5] and in test [6] was inactive. For the same compound, the outcome in [8], in test [9], in [10], in [11], in [12] and in test [13] was inactive. Moreover, the call in test [14] and in [16] was inactive. Also, in test [7], the AC50 was 22.4 µM (active).

For the compound `CCC(C)(NC(=O)c1cc(Cl)c(C)c(Cl)c1)C(=O)CCl` (configuration not stated), the compound was called inactive in test [1], in test [2], in [3], in test [4], in test [5] and in test [15]. In addition, the compound was classed as inactive in test [6], in [7], in [8], in test [9], in [10] and in [11]. Moreover, the result in test [12], in test [13], in [14] and in test [16] was inactive.

For `[2H]C1([2H])[n+]2ccccc2-c2cccc[n+]2C1([2H])[2H]`, the compound was called inactive in test [1], in [2], in test [4], in test [5], in test [15] and in test [6]. The compound was called inactive in test [7], in [11], in test [13], in test [14] and in test [16]. For the same compound, the AC50 in test [3] is 94.5 µM (active); in test [9], 13.5 µM (active); in test [10], 79.9 µM (active); in test [12], 38.9 µM (active).
